HT1080-NT tox – qHTS for induction of synthetic lethality in tumor cells producing 2HG: qHTS for the HT-1080-NT fibrosarcoma cell line | AID 686970, 2013 | hit rate 1.6% among 360,000 | Potency, µM (highest dose often 46.1 µM), inactives show at the highest dose activity, negative = less viability, actives largely listed as cytotoxic | HT-1080-NT fibrosarcoma viability, CellTiter-Glo ATP luminescence, 48 h;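 also: NT is the 2HG producing partner of a matched IDH1 knockdown line; 0% = DMSO-treated cells and -100% = media-only wells without cells; nearly all actives have a fitted effect of over 55% in size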
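Luminescent CellTiter-Glo readout after 48 hours of compound exposure at 37 degrees C defined viability of HT-1080-NT cells. Activity was normalized to DMSO wells and cell-free media wells; concentration-response curves were fitted and assigned curve classes.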
DT40 TDP1 no CPT – qHTS for Inhibitors of human tyrosyl-DNA phosphodiesterase 1 (TDP1): qHTS in cells in absence of CPT; hit rate 15% among 420,000; DT40 Tdp1-/- hTDP1 cells, no CPT, ATP luminescence, 48 h; Potency, µM (series often up to 46.2 µM), inactives show top-dose activity change, negative = growth inhibition, most hits filed as inhibitors; also: % is scaled to controls: 0 for no effect and ±100 for the full control effect; nearly all actives have a fitted effect of over 55% in size
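Stably hTDP1-transfected Tdp1-null chicken DT40 cells were treated with library compounds minus camptothecin and grown for at least 48 hr at 37 °C, after which cellular ATP was quantified by luminescence.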
TDP1 cell CPT – qHTS for Inhibitors of human tyrosyl-DNA phosphodiesterase 1 (TDP1): qHTS in cells in presence of CPT; chicken DT40 Tdp1-/-;hTDP1 cells + 20 nM CPT, ATP luminescence, 48 h; Potency, µM (series often up to 46.2 µM), without a hit: at the highest dose activity change, negative = growth inhibition, actives largely listed as inhibitors; hit rate 12% among 420,000; also: % is scaled to controls: 0 for no effect and ±100 for the full control effect; nearly all actives have a fitted effect of over 55% in size
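Chicken DT40 Tdp1-/- cells complemented with human TDP1, 400 cells/well, exposed to compounds plus 20 nM camptothecin for at least 48 h at 37 C; viability read as ATP content by CellTiter-Glo luminescence.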
HT1080 IDH1KD tx – qHTS for induction of synthetic lethality in tumor cells producing 2HG: qHTS for the HT-1080-IDH1KD cell line. HT-1080 IDH1 knockdown viability, ATP luminescence, 48 h. Potency, µM (doses to about 46.1 µM), inactives show top-dose activity, negative = toxicity, actives largely listed as cytotoxic. hit rate 2% among 360,000. AID 686971, 2013;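 also: 0% = DMSO wells and -100% = cell-free medium wells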
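HT-1080-IDH1KD cells (IDH1 knocked down), 750/well in RPMI with 5% FBS, treated with compound 48 h at 37 degrees C. Viability by CellTiter-Glo luminescence, normalised to DMSO and no-cell wells; concentration-response curves classed.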
TGFb inhibitor – qHTS for Inhibitors of TGF-b | HepG2 CAGA-GFP TGF-b/SMAD3 reporter, GFP fluorescence, 18 h; TGF-beta stimulated, 500 pg/mL final | Potency, µM (doses to about 46.1 µM), without a hit: at the top dose activity, negative = inhibition, most hits filed as inhibitors | hit rate 1.2% among 410,000 | AID 588855, 2011; also: % is scaled to controls: 0 for no effect and ±100 for the full control effect; nearly all actives have a fitted effect of over 65% in size
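Per well, imaged GFP fluorescence of HEPG2 CAGA-GFP cells gives the signal; cells get compound, then TGF-beta (500 pg/mL final), 18 h at 37 degrees C; %Activity versus -TGF-beta and +DMSO controls.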
HepG2 viability – qHTS for Inhibitors of TGF-b: Cytotox Counterscreen | HepG2 CAGA-GFP viability, ATP luminescence, 18 h | Potency, µM (doses to about 46.1 µM), inactives show at the top dose activity change, negative = cytotoxicity, hits mostly cytotoxic | hit rate 0.76% among 410,000 | AID 588856, 2011
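HepG2 CAGA-GFP cells (1000/well, DMEM with 1% FBS) received compound, then TGF-beta at 500 pg/mL final, and were incubated 18 hours at 37 degrees C. Viability was read by CellTiter-Glo luminescence. Media-only wells were set as complete cell-killing and DMSO as no toxicity.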
The depositor's hits bear a star; ? = inconclusive; . = no result shown; [ ] = dose if it differs, or a comment. Sampled rows, rich in hits. Any-hit rate of the full collection: about 17%. Calls follow the shape of the dose curve; as a rule, active = well fitted curve in the direction sought with a large enough effect; inconclusive = small, poorly fitted or top-dose-only effect, or another doubt; inactive = no such curve, though single readings can be large; an effect the other way counts as inactive or inconclusive. Potency is read from the fitted curve at half-maximal effect.

SMILES	HT1080-NT tox	DT40 TDP1 no CPT	TDP1 cell CPT	HT1080 IDH1KD tx	TGFb inhibitor	HepG2 viability
Cc1ccc(-c2nnc(Nc3ccc(O)cc3)c3ccccc23)cc1S(=O)(=O)N1CCCCC1	.	18µM*	7.3µM*	.	2µM*	24%
CC(=O)c1ccc(OC(=O)Oc2ccc(C(C)=O)cc2)cc1	-1%	-26%	-24%	0%	-1%	-3%
Cc1c(Cl)cccc1-n1nnc(-c2nc(-c3ccc4c(c3)OCO4)no2)c1C	.	?	23µM*	.	.	-3%
O=C(/C=C/c1cc([N+](=O)[O-])ccc1OC(F)F)Nc1cccc([N+](=O)[O-])c1	2%	2%	1%	-1%	-4%	4%
COC(=O)c1ccc(Cn2cnc3c(cnn3-c3ccc(Cl)cc3)c2=O)o1	3%	13%	-13%	8%	-21%	-9%
COc1ccc(NC(=O)c2cc3n(n2)C(C(F)(F)F)CC(c2ccco2)N3)cc1 (stereo unspecified)	-51%	?	-22%	-43%	-1%	-32%
CSc1ccccc1C(=O)NC1CCSc2ccccc21 (stereo unspecified)	4%	?	?	-7%	-19%	-10%
C#CCOCCOCCOCCNc1nc(N2CCN(C(=O)CCCCCCCCCCNC(=O)[C@@H](CCSC)n3cc(CCO)nn3)CC2)nc(N2CCN(C(=O)CCCCCCCCCCNC(=O)[C@H]([C@@H](C)CC)n3cc(CCCCN=C(N)N)nn3)CC2)n1	?	?	?	?	?	-76%
CC1(C(=O)N2CCCCC2)CCN1C(=O)Cc1ccc(-c2ccccc2)cc1 (stereo unspecified)	-7%	?	15µM*	-3%	-35%	-31%
C=C1C=C(C(F)F)n2ncc(C(=O)NCc3ccc(Cl)cc3)c2N1	.	-28%	-6%	.	2%	-2%
COc1ccccc1NC(=O)C/C(C)=N/NC(=O)C12CC3CC(CC(C3)C1)C2	-5%	-2%	?	-1%	1%	2%
COc1cc2c(=O)c(S(=O)(=O)c3ccc(C)cc3)cn(Cc3cccc(C)c3)c2cc1OC	.	16µM*	16µM*	.	?	-14%
Cn1c(NC(=O)C2CCCO2)cc(=O)n(C)c1=O (stereo unspecified)	5%	1%	-11%	-3%[9.24 µM]	-1%	0%
CCCNC(=O)c1ccc2c(=O)c(O)c(-c3ccsc3)[nH]c2c1	-24%	18µM*	?	-25%	?	-32%
COc1cccc(NC(=O)CSc2nnnn2C2CCCCC2)c1	-15%	?	-11%	-6%	13%	-12%
CCC(=O)NC(c1ccc(OC)c(OC)c1)c1cc(Cl)c2cccnc2c1O (stereo unspecified)	?	4.6µM*	4.1µM*	?	?	-1%
Cc1ccc(S(=O)(=O)N2CCCCCC2)cc1[N+](=O)[O-]	0%	10µM*	?	4%	5%	11%
S=C1SCN(Cc2ccccc2)CN1Cc1ccccc1	9%	?	8.4µM*	8%	?	-52%
O=C1C[C@H](c2ccccc2)Oc2cc(O)cc(O)c21	.	-20%	14%	.	.	.
O=C(CSc1ncc2c(n1)-c1ccc(Cl)cc1N(Cc1ccccc1)S2(=O)=O)Nc1ccc(F)c(F)c1	.	18µM*	23µM*	.	12%	7%
COc1ccc(N2CCN(C(=O)c3cc(=O)c4cc(C)cc(C)c4o3)CC2)cc1	-18%	?	13µM*	0%	-1%	-24%
